Screening results: PubChem, National Center for Advancing Translational Sciences (NCATS)
Sampled rows, rich in hits. Any-hit rate of the full collection: about 5.3%.
Vaccinia mCherry – vaccinia inhibition (mCherry reporter). Vaccinia virus mCherry reporter infection, fluorescence. Potency, µM (highest dose often 36.5 µM), without a hit: top-dose activity change, negative = inhibition, hits mostly inhibitors. actives 0.63% (n = 310,000); calls by dose curve; tested in A549 cells; further: nearly all actives have a fitted effect of over 35% in size
VACV Venus inh – vaccinia inhibition (Venus reporter). Vaccinia virus Venus reporter expression, fluorescence. Potency, µM (top dose mostly 36.5 µM), for inactives: at the highest dose activity change, negative = inhibition, most hits filed as inhibitors. actives 0.46% (n = 330,000). AID 720580; calls by dose curve; tested in A549 cells; further: nearly all actives have a fitted effect of over 30% in size
LASV entry inh – inhibitors of Lassa virus binding or cell entry; Lassa virus pseudotype entry inhibition, cell reporter; Potency, µM (top dose mostly 37.9 µM), for inactives: at the highest dose activity change, negative = inhibition, usual class: inhibitors; actives 1.2% (n = 300,000); calls by dose curve; tested in HEK293 cells; further: nearly all actives have a fitted effect of over 50% in size
Marburg entry inh – blocks Marburg virus binding to or entry into cells; actives 1.8% (n = 300,000); Potency, µM (highest dose often 37.8 µM), for the others: at the top dose activity change, negative = inhibition, actives largely listed as inhibitors; AID 540276; Marburg virus pseudotyped entry inhibition, cell reporter; calls by dose curve; tested in HEK293 cells
FMDV inh – foot and mouth disease virus antiviral activity; FMDV antiviral cell-based qHTS; Potency, µM (titrated, usually from 57.9 µM), without a hit: top-dose activity change, negative = inhibition, most hits filed as inhibitors; actives 1.2% (n = 410,000); AID 1159524; calls by dose curve; tested in HEK293T cells; further: read-out not given here; nearly all actives have a fitted effect of over 45% in size
HCV inhibitor – blocks hepatitis C virus. Huh7.5.1 HCVcc-Cre infection, luciferase reporter, 44 h. Potency, µM (highest dose often 41.8 µM), for the others: at the highest dose activity change, negative = inhibition, most hits filed as inhibitors. actives 3.4% (n = 340,000). AID 651820; active means well fitted inhibition curve with a large enough effect; inconclusive means small, poorly fitted or top-dose-only effect, or another doubt; inactive means no such curve, though single readings can be large or run the other way
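Luciferase read-out (15 sec integration) after a 15 min room-temperature substrate step quantifies HCVcc-Cre infection. Cells, 1,000 per well, had compound added 4 h post-plating, then virus at ~0.5 moi, and were cultured 44 h.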
* = called active by the depositor; i = inactive; ? = inconclusive; . = not tested or not shown; [ ] = remark or other dose. On the % scale 0 is the no-effect control and ±100 the full control effect; potency means the concentration at half of the fitted maximal effect.

SMILES	Vaccinia mCherry	VACV Venus inh	LASV entry inh	Marburg entry inh	FMDV inh	HCV inhibitor
CCCCn1c(CNC(=O)C23CC4CC(CC(C4)C2)C3)nnc1SCC(=O)Nc1ccccc1	-6%	-14%	-22%[46.1 µM]	?	-17%	.
O=C(NCC1(N2CCOCC2)CCCCC1)c1cnn(-c2nccc(-c3cccs3)n2)c1C1CC1	?	?	.	.	-16%	.
COCCN(Cc1ccccc1)C(=S)Nc1ccc(OC(F)F)cc1	-9%	8%	16µM*	?	23%	-11%
CN(C)c1ccc(/C=C/c2cc(=O)[nH]c3ccccc23)cc1	-18%	-13%	.	.	.	.
Cc1ccc(-c2nc(CCNC(=O)c3ccco3)cs2)cc1	-17%	-3%	8%	?	?	10µM*
O=C1COc2ccc(-c3csc(=Nc4ccc(OC(F)F)cc4)n3CC3CCCO3)cc2N1 (centres undefined)	.	.	?	-15%	22µM*	?
NNC(=O)c1cccc(COc2ccccc2Br)c1	-12%	-28%	?	?	-21%	20%
CCCCCCCn1c2c(c(=N)c3ccccc31)CCC2	?	?	.	.	5µM*	1.8µM*
Cc1cccc(CNC(=O)c2cnn(-c3nccc(-c4cc(C)sc4C)n3)c2C)n1	-4%	-1%	.	.	-8%	.
Cc1ccc(NC(=O)CSc2ccc(-c3ccccn3)nn2)cc1	?	?	?	-29%[46.1 µM]	1%	?
COC(=O)[C@@H]1CCCN1Cc1ccc2c(c1)CN(Cc1cccc(Cl)c1)CCO2	-10%	-3%	.	.	-4%	.
Cc1ccc(CNC(=O)CCS(=O)(=O)c2ccc3c(c2)NC(=O)C(C)S3)cc1 (centres undefined)	.	.	.	.	?	-9%
c1ccc(Nc2c3c(nc4ccccc24)CCC3)cc1	?	-5%	-38%	?	?	?
Cc1ccc(Cl)cc1N1CCN(C(=O)C2CCN(S(=O)(=O)c3cccnc3)CC2)CC1	?	?	?	?	16µM*	?
Cc1cc2c([nH]c3ccccc32)c2c1OC(C)(C)C=C2	-26%	-26%	.	.	56%	-39%
CCn1c(CCNC(=O)c2cccs2)nnc1SCC(=O)Nc1nc(-c2ccccc2)cs1	.	.	-11%	?	20µM*	-23%
Cc1cc(C(=O)NCCC2=CCCCC2)c(C)o1	.	.	?	15µM*	1%	9%
CCOC(=O)c1c(NC(C)=O)c2c3c(sc2n1Cc1cc(C)ccc1C)CCCC3	3%	-5%	.	-18%[46.1 µM]	-17%	.
CCN(CC)CCCNC1=C(Cl)C(=O)c2ccccc2C1=O	?	?	?	?	28µM*	3.2µM*
CCCCC1CN(CCNC(=O)c2ccccn2)Cc2ccccc2O1 (centres undefined)	-10%	-1%	.	.	-11%	.
COc1ccccc1N1CCN(C(CNC(=O)C(=O)NCc2ccc(F)cc2)c2cccnc2)CC1 (centres undefined)	-19%	-25%	?	.	?	.
Cc1c(C(=O)NCc2ccc(C(C)C)cc2)sc(=O)n1Cc1ccc(S(=O)(=O)N(C)C)cc1	-5%	-28%	.	.	11µM*	.
Cc1noc(C)c1COC(=O)c1cccc(S(=O)(=O)N2CCCCCC2)c1	?	?	?	8.9µM*	?	2.2µM*
COc1cc(/C=C2\C(=O)ON=C2c2ccccc2)cc(Br)c1O	4%	51%	0%[46.1 µM]	-2%[46.1 µM]	10µM*	-19%
Cc1ccc(OCC(=O)c2cc(C)n(CC(F)(F)F)c2C)c([N+](=O)[O-])n1	i	-18%	-22%[46.1 µM]	-3%[46.1 µM]	-22%	?
SMILES	Vaccinia mCherry	VACV Venus inh	LASV entry inh	Marburg entry inh	FMDV inh	HCV inhibitor
CCOC(=O)N1CCC(NS(=O)(=O)c2ccc(NC(C)=O)c(Cl)c2)CC1	-1%	-2%	?	?	1%	6.3µM*
Cc1cnc(C(=O)Nc2ccccc2-c2ccc(C)o2)cn1	-13%	0%	?	-3%	-8%	7.9µM*
CCN(CC)CCCN(C(=O)c1ccco1)c1nc(-c2ccc(Cl)cc2)cs1	-22%	-21%	?	?	-2%	11µM*
CCCC(=O)N/C(N)=N/c1nc(C)c2cc(C)ccc2n1	2.2µM*	?	?	-18%[46.1 µM]	15%	6.3µM*
CCN(CC)c1cc(C)c2cc(NC(=O)c3ccccc3F)ccc2n1	.	.	.	-4%	-9%	10µM*
O=C(NCC(c1cccs1)S(=O)(=O)c1cccs1)c1ccc(Cl)cc1 (centres undefined)	-3%	6%	-18%[46.1 µM]	.	?	.
COc1ccc(N2CCN(C(=O)c3cc4c(s3)-c3ccccc3S(=O)(=O)C4)CC2)cc1	?	6%	-20%[46.1 µM]	?	-17%	10µM*
Cc1cc(C)c2c(N)c(C(=O)N3CCc4ccccc4C3)sc2n1	-15%	-24%	.	.	11%	?
c1ccc2c(c1)OCC(c1csc3ncnc(N4CCOCC4)c13)O2 (centres undefined)	i	-18%	20%	5%	.	-12%
COC(=O)C(=C/C(C)=C/c1cccs1)C(=O)OC	-17%	-14%	?	?	28µM*	-5%
Cc1cc(C(=O)N/N=C/c2c(C)[nH]n(-c3ccccc3)c2=O)n[nH]1	-22%	-7%	-5%[46.1 µM]	?	-14%	-3%
CCOC(=O)N1CCN(C(=O)c2ccc(CSc3ccc(Cl)cc3)cc2)CC1	-18%	4%	?	?	25µM*	?
Cc1ccc(Cc2c(-c3ccc(Cl)cc3)nc3c(Cl)cc(C(F)(F)F)cn23)cc1	20%	4%	.	.	-19%	.
O=C(/C=C/c1ccco1)Nc1nc(-c2ccc(F)c(F)c2)cs1	.	.	.	.	35µM*	10µM*
COc1ccc2[nH]cc(CCNC(=O)c3cnn(-c4ccc(C)cc4)c3C3CCN(C(=O)OC(C)(C)C)CC3)c2c1	-7%	-18%	?	.	?	.
COc1ccc(CCNC(=O)CCN2C(=O)COc3ccc(C)cc32)cc1OC	.	.	?	-1%	-11%	2.8µM*
O=C(Nc1nc(-c2cccs2)cs1)c1cccc(S(=O)(=O)N2CCCCCC2)c1	?	?	-16%	?	3%	11µM*
C[C@H]1COC(=O)[C@@H](CC(=O)OC(C)(C)C)C/C=C\C[C@H](CC(=O)NCCO)C(=O)N1	i	-13%	.	.	-2%	26%
O=C(NC1CCCCC1)c1cnn2c1NC(=C1CC1)C=C2C(F)F	-23%	?	.	.	.	.
